The values that follow come from PubChem BioAssay (EPA / NIEHS).

Structures are written as SMILES. Records with an inconclusive call do not appear. Calls of active or inactive are those of the source. Rule for the calls: active = hit-call score of the fitted dose curve at least 0.9, where 1 is the maximum; inconclusive = response in the unintended direction; inactive = score below 0.9.

By AC50 is commonly meant the concentration giving half of the maximal activity seen.

In this assay the target is human Vascular Endothelial Growth Factor Receptor 2 (VEGFR2), KDR (gene 3791) (UniProt P35968). As to the kind of experiment: NVS_ENZ_hVEGFR2: NovaScreen (NVS) Enzymatic Assay for human Vascular Endothelial Growth Factor Receptor 2 (VEGFR2) (AID 2283230). In a few lines: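 Cell-free recombinant VEGFR2 kinase, fluorescent substrate with electrophoretic mobility-shift separation; read 1 h after dosing. Screened at 25 uM in duplicate, hits to concentration-response up to 50 uM; loss-of-signal versus DMSO.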
Sequence of human Vascular Endothelial Growth Factor Receptor 2 (VEGFR2), KDR (gene 3791) (P35968 whole entry, looked up): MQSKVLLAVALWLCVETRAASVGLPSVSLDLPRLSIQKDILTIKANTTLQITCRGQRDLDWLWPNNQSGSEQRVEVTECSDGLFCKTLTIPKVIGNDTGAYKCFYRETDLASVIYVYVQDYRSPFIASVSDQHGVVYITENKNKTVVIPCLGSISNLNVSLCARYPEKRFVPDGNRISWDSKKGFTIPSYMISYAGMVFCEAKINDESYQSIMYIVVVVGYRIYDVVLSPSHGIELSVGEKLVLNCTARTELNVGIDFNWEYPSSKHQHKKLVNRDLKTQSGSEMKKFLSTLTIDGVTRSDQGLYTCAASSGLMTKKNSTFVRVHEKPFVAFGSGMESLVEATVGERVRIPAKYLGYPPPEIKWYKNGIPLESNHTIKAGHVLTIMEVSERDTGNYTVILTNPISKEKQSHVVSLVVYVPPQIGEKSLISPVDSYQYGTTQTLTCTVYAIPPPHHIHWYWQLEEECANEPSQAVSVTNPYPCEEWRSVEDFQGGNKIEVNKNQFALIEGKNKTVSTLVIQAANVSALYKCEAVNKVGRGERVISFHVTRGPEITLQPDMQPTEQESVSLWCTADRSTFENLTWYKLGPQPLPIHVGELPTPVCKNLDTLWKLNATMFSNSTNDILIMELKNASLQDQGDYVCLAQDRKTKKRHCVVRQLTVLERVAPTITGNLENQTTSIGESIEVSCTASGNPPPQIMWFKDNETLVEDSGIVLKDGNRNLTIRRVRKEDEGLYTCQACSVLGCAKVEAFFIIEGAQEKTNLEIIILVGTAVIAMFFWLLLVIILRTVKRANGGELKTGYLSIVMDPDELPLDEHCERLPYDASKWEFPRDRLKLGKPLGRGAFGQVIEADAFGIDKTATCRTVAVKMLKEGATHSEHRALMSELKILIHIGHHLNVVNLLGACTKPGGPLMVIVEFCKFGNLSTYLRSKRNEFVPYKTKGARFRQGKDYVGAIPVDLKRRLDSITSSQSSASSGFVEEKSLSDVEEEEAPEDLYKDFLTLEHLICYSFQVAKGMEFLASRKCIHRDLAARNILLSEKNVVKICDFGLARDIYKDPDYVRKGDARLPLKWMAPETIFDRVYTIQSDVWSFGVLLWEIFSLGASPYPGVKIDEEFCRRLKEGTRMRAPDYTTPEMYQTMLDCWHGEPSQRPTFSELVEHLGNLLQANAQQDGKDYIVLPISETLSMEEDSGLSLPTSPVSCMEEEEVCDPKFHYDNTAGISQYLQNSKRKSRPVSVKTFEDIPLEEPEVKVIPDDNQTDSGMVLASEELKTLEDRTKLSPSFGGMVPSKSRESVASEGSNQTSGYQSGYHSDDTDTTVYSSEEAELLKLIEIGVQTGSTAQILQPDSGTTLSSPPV
As for `CCCCCCOCCO`, the call was inactive.
With `CCCCCCCCCCCCCO`, the result was inactive.
Still for that read-out and setting: to `O=c1[nH]cc(F)c(=O)[nH]1` belongs “inactive”.
For `CC(C)(C)c1cc(O)c(C(C)(C)C)cc1O`, the call was inactive.
Turning to `CCc1c(C(=O)NN2CCCCC2)nn(-c2ccc(Cl)cc2Cl)c1-c1ccc(Br)cc1`, the compound was called inactive.
Still for that read-out and setting: to `CN[C@H]1CC[C@@H](c2ccc(Cl)c(Cl)c2)c2ccc(S(N)(=O)=O)cc21` belongs “inactive”.
For the compound `Cc1oc(-c2ccccc2)nc1CCOc1cccc2c1ccn2CCC(=O)O`, the result was inactive.
For the compound `COc1cc(-c2nc(NC(=O)c3cc4cc(C)cc(C)c4n3CC(=O)O)sc2CCC2CCCCC2)c(OC)cc1Cl`, the concentration at half-maximal activity (AC50) is 7.16 µM (active).
As for `O=C(OCCCCCOC(=O)c1ccccc1)c1ccccc1`, the compound was classed as inactive.
`CC1=C(/C=C/C(C)=C/C=C/C(C)=C/CO)C(C)(C)CCC1`: the result was inactive.
Same read-out and setting: to `NCCO` belongs “inactive”.
